A number with no mark means an inactive call.

This experiment is described as follows: basal 3T3-L1 adipocyte mitochondrial potential changes, profiling panel, cell-based, JC-1 fluorescence, 3T3-L1 adipocytes, 24 h, 100 nL compound (AID 1168). Also: test concentration not given here. The conditions noted are these: JC-1 mitochondrial fluorescence, higher = more signal, called active from +8 up or from −8 down.
Regarding `COc1ccc(C#Cc2ccc3c(c2)[C@]2(C(=O)N3)[C@H](C(=O)N3CCN(c4ncccn4)CC3)[C@H]3C(=O)O[C@H](c4ccccc4)[C@H](c4ccccc4)N3[C@@H]2c2ccc(O)cc2)cc1`, the z-score is 1.08.

Regarding `CCCC[C@H]1C[C@@H]1[C@@H]1N(P(=O)(c2ccccc2)c2ccccc2)[C@](CO)(c2ccccc2)CC12CC2`, the z-score was -0.732.

As to `O=C(N1CCCCC1)[C@]1(CCS(=O)(=O)c2ccccc2)N=C(c2ccc(OCCCO)cc2)O[C@@H]1c1ccccc1`, the z-score was -0.136.

Regarding `OCCCc1cc[n+](Cc2cccc(OC(F)(F)F)c2)cc1`, the z-score is -0.487.

Consider `COc1ccc([Si](C)(C)[C@H]2[C@H](CC(=O)N3CCC[C@H]3CO)O[C@@]3(C(=O)N(Cc4cccc(N5CCC5=O)c4)c4ccccc43)[C@@H]2C)cc1`, for which the z-score is -0.457.

Take `CCCNC(=O)[C@@]1(c2ccc([N+](=O)[O-])cc2)CC(=O)N(CC23CC4CC(CC(C4)C2)C3)[C@@H]1c1ccc(CO)cc1I`: the z-score was -0.0911.

For the molecule `CCCNC(=O)[C@@]1(C)c2ccccc2C(=O)N(Cc2cc(F)cc(C(F)(F)F)c2)[C@H]1c1ccc(CO)cc1`, the z-score was 0.224.

Take `C=C[C@H](C)[C@H](OC(=O)Nc1ccc(OC)cc1)c1ccc(O)c2ccccc12`: the z-score was -1.

With `O=c1cccc(-c2ccccc2)o1`, the z-score was 0.221.

In the case of `CC1CC/C=C\[C@H]2OC34C=CCN(Cn5nnc6ccccc65)C(=O)[C@H]3N(CCCO)C(=O)[C@@H]4C2C(=O)O1` (stereo not given in full), the z-score is -0.382.

As to `COc1ccc(C#Cc2ccc3c(c2)[C@]2(C(=O)N3)[C@H](c3ccc(OCCO)cc3)N3[C@H](c4ccccc4)[C@H](c4ccccc4)OC(=O)[C@H]3[C@@H]2C(=O)Nc2nc3ccccc3s2)cc1`, the z-score was 6.28.

As to `C=C(C(=O)CC[C@H](OC(=O)c1cccnc1)c1ccccc1OCCO)C(C)C`, the z-score is 0.31.

Regarding `C=CC[C@@]1(C(=O)NCCN2CCOCC2)N=C(c2ccc(OCCCO)cc2)O[C@@H]1c1ccccc1CN=[N+]=[N-]`, the z-score was -0.224.

For `C=CCOC(=O)[C@H]1[C@@H]2C(=O)O[C@@H](c3ccccc3)[C@@H](c3ccccc3)N2[C@@H](c2ccc(OCCOC(=O)[C@@H]3C[C@@H]4C(=O)NCC(=O)N4[C@@H]3c3ccc(O)cc3)cc2)[C@]12C(=O)Nc1ccc(I)cc12`, the z-score is 0.459.

For `CCOC(=O)C[C@H]1[C@H](OC(=O)c2ccc(C(=O)c3ccccc3)cc2)[C@@H](NC(=O)c2ccc3ccccc3n2)c2cc(OCCCO)ccc2N1C(=O)c1ccc2ccccc2n1`, the z-score was 1.63.

Take `C=CCC(OC(C)=O)[C@@H]1[C@@H](N(Cc2ccc(-c3cccc(C(F)(F)F)c3)o2)C(=O)Cc2ccc(OC)cc2)c2cc(OCCCO)ccc2N1C(=O)Cc1ccc(OC)cc1` (stereo not given in full): the z-score was -0.709.

As for `C=CCC(OC(C)=O)[C@@H]1[C@@H](N(Cc2ccc(-c3ccccc3)cc2)C(=O)c2ccc(C)cc2)c2cc(OCCCO)ccc2N1C(=O)Cc1ccc(OC)cc1` (stereo not given in full), the z-score was -0.172.

Turning to `C=C(COC)C(=O)CC[C@@H](OC(=O)c1ccccc1-c1ccccc1C(=O)O)c1ccc(CO)o1`, the z-score was 0.429.

With `CN(C)CCCC[C@@H]1NC(=O)[C@@H]2C[C@H](C(=O)NCCCCCN)[C@H](c3ccc(O)cc3)N2C1=O`, the z-score was 0.665.

Take `CN(C)CCCN1C(=O)[C@@]2(c3ccc([N+](=O)[O-])cc3)CC(=O)N(C3CCCCC3)[C@@H]2c2ccc(CO)cc21`: the z-score was -0.274.

For the molecule `O=C1C2C=CC(C(O)c3cccc4ccccc34)N(n3cnnc3)C2C(=O)N1Cc1ccccc1` (stereo not given), the z-score is -1.18.

Take `COCCCNC(=O)[C@]1(Cc2ccccc2N=[N+]=[N-])N=C(c2ccc(OCCCO)cc2)O[C@@H]1c1ccccc1CN=[N+]=[N-]`: the z-score was -0.683.

Turning to `C=C(COC)C(=O)CC[C@H](OC(=O)c1cccnc1)c1ccccc1OCCO`, the z-score was 0.0833.

`CCOC(=O)N1C(c2ccc(OCCCO)cc2)=NC(C(=O)OC)N1C(=O)OCC` (stereo not given): the z-score is 0.68.

Turning to `C=CCOC(=O)[C@H]1[C@@H]2C(=O)O[C@@H](c3ccccc3)[C@@H](c3ccccc3)N2[C@@H](c2ccc(OCCOC(=O)[C@H]3C[C@H]4C(=O)N[C@@H](CCCC[N+](C)(C)C)C(=O)N4[C@H]3c3ccc(O)cc3)cc2)[C@]12C(=O)Nc1ccccc12`, the z-score was 1.31.

Consider `CC(C)N1C(=O)c2ccccc2[C@](C)(C(=O)NCCCN(C)C)[C@@H]1c1ccc(CO)cc1`, for which the z-score was -0.253.

For the molecule `C=CCC(OC(C)=O)[C@@H]1[C@@H](N(Cc2ccc(-c3ccccc3)cc2)C(=O)c2ccc(C)cc2)c2cc(OCCCO)ccc2N1C(=O)c1ccc2ccccc2n1` (stereo not given in full), the z-score is 0.285.

With `COC(=O)[C@@]1(Cc2ccc(F)cc2)[C@H]2c3cc(C(=O)N4CCCC4)n(Cc4ccc(Cl)c(C(F)(F)F)c4)c3C[C@H]2CN1C(=O)c1ccccc1`, the z-score is -1.33.

Consider `COCCCNC(=O)[C@@]1(Cc2ccccc2I)c2ccccc2C(=O)N(Cc2ccccc2)[C@H]1c1ccc(CO)cc1`, for which the z-score is -0.432.

As to `CC(=O)NCCCC[C@@H]1NC(=O)[C@@H]2C[C@H](C(=O)NCc3ccc(F)cc3)[C@H](c3ccc(O)cc3)N2C1=O`, the z-score is 0.58.

In the case of `CCOC(=O)C1=CC[C@@H](c2cccc(Cl)c2)N(S(=O)(=O)c2ccc(C)cc2)[C@H]1c1ccc(C#N)cc1`, the z-score is 0.0503.

Take `CCCNC(=O)[C@@]1(C)c2ccccc2C(=O)N(Cc2cc(C(F)(F)F)cc(C(F)(F)F)c2)[C@H]1c1ccc(CO)cc1`: the z-score was -0.161.

As for `COC(=O)c1c2oc(c1C(=O)OC)C(=O)N[C@H](Cc1ccccc1)Cn1nncc1C1(CCCCC1)NC(=O)N[C@H](CO)CC2`, the z-score is -0.413.

Turning to `CN(C)CCCC[C@@H]1NC(=O)[C@@H]2C[C@H](C(=O)NCc3ccc(F)cc3)[C@H](c3cccc(OCCO)c3)N2C1=O`, the z-score was 0.544.

`COc1ccc([Si](C)(C)[C@@H]2[C@@H](CCn3cc([C@H](O)c4ccccc4)nn3)O[C@]3(C(=O)N(C)c4ccccc43)[C@H]2C)cc1`: the z-score was -0.42.

The values above are taken from PubChem BioAssay.
